Mtb MbtI inh: MbtI salicylate synthase inhibitors, primary screen, biochemical, fluorescence intensity | P9WFX0 | purified MbtI enzyme, fluorescence intensity read-out | inhibition, % (concentration not given with the values) | 100,000 compounds, 0.89% hits | AID 493033, 2011; in the data active = inhibition mostly above about 56%, no sharp cut-off; inactive = mostly below about 77%
Mtb MenB inh: M. tuberculosis MenB inhibitors, primary screen, biochemical, absorbance | 1,4-dihydroxy-2-naphthoyl-CoA synthase (Mycobacterium tuberculosis (strain ATCC 25618 / … | MenB enzyme assay, absorbance read-out | inhibition, % (test concentration not listed) | 100,000 compounds, 0.43% hits | AID 540299, 2011; in the data active = inhibition above about 21%, passing the limit was not always enough
Target sequence (P9WNP5 whole entry, looked up): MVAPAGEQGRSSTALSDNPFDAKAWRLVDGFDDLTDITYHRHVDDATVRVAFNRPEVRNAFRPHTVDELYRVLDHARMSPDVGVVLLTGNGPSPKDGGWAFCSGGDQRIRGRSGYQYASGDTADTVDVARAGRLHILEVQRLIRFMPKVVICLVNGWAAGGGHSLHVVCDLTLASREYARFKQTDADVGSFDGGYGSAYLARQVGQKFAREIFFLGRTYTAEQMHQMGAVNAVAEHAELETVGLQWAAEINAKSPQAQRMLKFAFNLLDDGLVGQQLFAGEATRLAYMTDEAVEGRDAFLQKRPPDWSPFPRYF
Polio RdRp inh: poliovirus RdRp elongation inhibitors, primary screen, biochemical, fluorescence polarization, total intensity | Genome polyprotein (Poliovirus type 1 (strain Mahoney)), P03300 | poliovirus polymerase elongation; hits give low values | % elongation, % (compound at 16.7 µg/mL) | 150,000 compounds, 0.66% hits; in the data active = % elongation below about 90%
* marks the source's active call; other numbers are inactive results; i = inactive; . = no result shown. This is a sample that favours compounds with a hit; in the whole collection about 1.4% have one here.

SMILES	Mtb MbtI inh	Mtb MenB inh	Polio RdRp inh
CN1/C(=C/c2cccc[n+]2C)C=Cc2ccccc21	3	-84	87*
COc1ccc(-c2cnc(N)s2)cc1	.	1	105
CCOC(=O)CSc1nn(C)c(=S)s1	25	.	.
CCC1CCCCN1CCCNC(=O)c1cn(C)c2ccc(S(=O)(=O)N(C)C3CCCCC3)cc2c1=O (stereo not given)	.	.	30*
Cc1csc2ncnc(N3CCN(C(=S)Nc4ccc(F)cc4F)CC3)c12	-3	-20	108
Cc1cc2nnc(SCC(N)=O)n2c2ccccc12	-49	.	100
CC1CCN(CCCNC(=O)c2cn(C)c3ccc(S(=O)(=O)N(C)C4CCCCC4)cc3c2=O)CC1	.	.	108
CC(NC1=NCCN1)C(=O)O (stereo not given)	-4	-9	100
Cc1ccc(/C=C2\N=C(c3ccccc3)OC2=O)o1	-7	.	101
S=C(SN1CCOCC1)N1CCOCC1	.	-69	77*
COc1ccc(NC(=O)CC2SC(=Nc3ccccc3)N(c3ccccc3)C2=O)cc1 (stereo not given)	-1	-23	103
O=c1[nH]c2ccccc2c(O)c1-c1nc2ccccc2c(=O)[nH]1	-255	43*	104
Cc1cc(C)c(C#N)c(=N)o1	109	1	55*
O=C(NCCc1ccccc1)c1ccc2c(c1)N(Cc1ccccc1)C(=O)c1ccccc1S2=O (stereo not given)	.	.	102
Cn1c(=NC(=O)C2COc3ccccc3O2)sc2ccccc21 (stereo not given)	19	2	105
Cc1sc2nc(CC#N)[nH]c(=O)c2c1C	3	.	107
O=C(NCc1ccccc1)c1ccc2cn[nH]c2c1	106	-8	100
O=C1C(=Cc2ccccc2)C(=O)c2ccccc21	95*	-96	93
CCN1C(=O)/C(=C\C(C)=C\c2ccccc2)SC1=S	-9	-8	102
C/C(=N/NC(=O)C(F)(F)F)c1cccs1	4	-11	103
COc1ccccc1C1=NN(C(=S)Nc2ccccc2)C(c2ccco2)C1 (stereo not given)	73*	-38	101
CCCCN1C(=O)C(O)(c2nnc(-c3ccccc3)o2)c2ccccc21 (stereo not given)	-1	-17	104
NC(=O)CN(C1CCCCC1)S(=O)(=O)c1ccc(Br)cc1	i	41*	99
CC(=O)c1ccc(NC(=O)CSc2ccc3nc(-c4ccccc4)cn3n2)cc1	.	.	108
NC(=O)CCSc1n[nH]c(=S)s1	56	-7	101
SMILES	Mtb MbtI inh	Mtb MenB inh	Polio RdRp inh
CCc1ccc(NCc2nnc(-c3ccccc3)o2)cc1	-5	-10	103
CC12CCC(C(=O)O)(C/C1=N\N)C2(C)C (stereo not given)	-6	-1	101
O=c1[nH]c(CSc2nnc(-c3ccccc3)n2Cc2ccco2)nc2scc(-c3ccccc3)c12	30	-8	108
CC/C(=N\O)c1ccc(CCCCCC(=O)O)s1	3	24	99
CCOc1ccc(-n2c3nc4ccccc4nc3c3c(=O)n(CCOC)cnc32)cc1	8	2	101
CCOC(=O)c1c(NC(=O)c2ccc(S(=O)(=O)N3CCC(C)CC3)cc2)sc2c1CCN(C)C2	.	.	90*
CC(=O)Nc1ccc(N2CCN(C(=O)c3ccco3)CC2)cc1	0	12	100
N#Cc1c(-c2ccccc2)cc(-c2ccccc2)nc1SCC(O)CS(=O)(=O)Cc1ccc(Cl)cc1 (stereo not given)	.	.	89*
CCc1ccc(CN2CCC(O)CC2)cc1	-11	36*	99
O=C(O)CCNC(=O)Nc1cccc2ccccc12	109	-6	99
O=C1CSc2ccccc2N1Cc1n[nH]c(=S)n1Cc1ccccc1	56*	-30	99
CN(C)S(=O)(=O)c1cccc(CSc2n[nH]c(-c3cccs3)n2)c1	3	-34	102
N#Cc1c(-c2ccccc2)cc(-c2ccccc2)nc1SCC(O)CS(=O)(=O)Cc1ccccc1 (stereo not given)	.	.	80*
COc1ccc2oc(=O)c(C(=O)N(C)C)cc2c1	.	3	105
CCOC(=O)c1c(NC(=O)c2cc(-c3ccc(Br)cc3)on2)sc(C(C)=O)c1C	.	.	102
Cc1cc(C)c(C#N)c(=O)[nH]1	99	-19	111
CC1CCCC(C)N1C(=O)c1ccccc1NS(=O)(=O)c1ccc(F)cc1 (stereo not given)	-6	.	101
CC1=C/C(=C/N(C)c2ccccc2)C(=O)S1	28	-147	100
O=C(O)CCC(=O)Nc1ccc(O)c(C(=O)O)c1	106	6	87*
